Each structure is given as a SMILES string. Activity calls are given as the source filed them. Rule for the calls: active = hit-call score of the fitted dose curve at least 0.9, where 1 is the maximum; inactive = score below 0.9.

Read-out in one assay: Potassium channel subfamily K member 1 (KCNK1), KCNK1 (gene 3775)
The assay is described as follows: LTEA_HepaRG_KCNK1: Life Technologies and Expression Analysis (LTEA) Assay for Potassium channel subfamily K member 1 (KCNK1) using HepaRG (AID 2283511). The note with it: mRNA level, 48 h; actives raise or lower the signal. In short, it runs like this:
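HepaRG, 48 h exposure, 8-pt half-log series top 100 uM, 0.5% DMSO vehicle, duplicates. Readout: KCNK1 transcript by qRT-PCR (Fluidigm array), housekeeping-normalized; bidirectional curve fit relative to DMSO baseline.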
`COC(=O)c1ccccc1C(=O)O`: the call was inactive.

In the case of `CCCOC(=O)c1ccc(C(=O)OCCC)nc1`, the molecule was classed as inactive.

With `CCCOC(=O)NCCCN(C)C`, the result was inactive.

On to `O=C(Nc1ccc([N+](=O)[O-])cc1Cl)c1cc(Cl)ccc1O`, for which the AC50 is 4.02 µM (active).

On to `CCC(C)OC(=O)N1CCCCC1CCO` (stereo unspecified), for which the outcome was inactive.

For `S=C([S-])NCCNC(=S)[S-].[Mn+2]`, the call was inactive.

Read-out in another assay: Keratin 19 (KRT19), KRT19 (gene 3880)
Kind of assay: LTEA_HepaRG_KRT19: Life Technologies and Expression Analysis (LTEA) Assay for Keratin 19 (KRT19) using HepaRG (AID 2283512). Conditions: mRNA level, 48 h; actives raise or lower the signal. In short, it runs like this: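 HepaRG, 48 h chemical exposure, 8-pt half-log CRC from 100 uM, 0.5% DMSO vehicle, duplicates. Readout: TaqMan qRT-PCR of KRT19 mRNA, housekeeping-normalized (ACTB/GAPDH/POLR2A). Bidirectional fit vs DMSO baseline.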
With `CC(C)CCCCCCc1ccc(O)cc1`, the molecule was called inactive.

For `N#CSCSc1nc2ccccc2s1`, the molecule was called inactive.

Regarding `CC(=O)S[C@@H]1CC2=CC(=O)CC[C@]2(C)[C@H]2CC[C@@]3(C)[C@@H](CC[C@@]34CCC(=O)O4)[C@H]12`, the molecule was called inactive.

For the molecule `O=C(c1ccc(O)cc1O)c1ccc(O)cc1O`, the molecule was classed as inactive.

On to `CCOC(=O)COc1cc(-n2ncc(C(F)(F)F)c(C)c2=O)c(F)cc1Cl`, for which the molecule was classed as inactive.

As to `OB(O)O`, the outcome was inactive.

Consider `CCCCOC(=O)[C@@H](C)Oc1ccc(Oc2ccc(C(F)(F)F)cn2)cc1`, for which the molecule was called inactive.

Consider `CC(C)(C)[C@@H](O)[C@@H](Cc1ccc(Cl)cc1)n1cncn1`, for which the molecule was classed as inactive.

`CCCN(CCC)C(=O)SCC`: the outcome was inactive.

`CCCCOC(=O)C(C)Oc1ccc(Oc2ccc(C(F)(F)F)cn2)cc1` (stereo unspecified): the result was inactive.

As to `O=C(O)C1(C(=O)Nc2ccc(Cl)cc2Cl)CC1`, the outcome was inactive.

As to `COC(=O)c1ccc(I)cc1S(=O)(=O)NC(=O)Nc1nc(C)nc(OC)n1`, the molecule was classed as inactive.

Consider `C=CCOC(Cn1ccnc1)c1ccc(Cl)cc1Cl` (stereo unspecified), for which the AC50 is 12.3 µM (active).

Consider `C#C[C@]1(O)CC[C@H]2[C@@H]3CCC4=CC(=O)CC[C@@H]4[C@H]3CC[C@@]21CC`, for which the molecule was called inactive.

In the case of `C[C@]12C[C@H](O)[C@H]3[C@@H](CCC4=CC(=O)CC[C@@]43C)[C@@H]1CC[C@@H]2C(=O)CO`, the outcome was inactive.

`C#CCOC(=O)[C@@H](C)Oc1ccc(Oc2ncc(Cl)cc2F)cc1`: the molecule was classed as inactive.

Turning to `CCCCC(CC)CN1C(=O)C2C3C=CC(C3)C2C1=O` (stereo unspecified), the result was inactive.

Take `O=C(O)c1ccccc1`: the call was inactive.

`CCN(CC)C(=O)c1cccc(C)c1`: the molecule was classed as inactive.

With `CCCN(CCC)c1c([N+](=O)[O-])cc(C(F)(F)F)c(N)c1[N+](=O)[O-]`, the molecule was classed as inactive.

For `Cc1nn(C)c(Oc2ccccc2)c1C=NOCc1ccc(C(=O)OC(C)(C)C)cc1`, the AC50 was 2.05 µM (active).

For `COC(=O)c1ccccc1C(=O)O`, the molecule was classed as inactive.

For `CCCOC(=O)c1ccc(C(=O)OCCC)nc1`, the outcome was inactive.

For `CCCOC(=O)NCCCN(C)C`, the outcome was inactive.

As for `O=C(Nc1ccc([N+](=O)[O-])cc1Cl)c1cc(Cl)ccc1O`, the AC50 is 1.48 µM (active).

Take `CCC(C)OC(=O)N1CCCCC1CCO` (stereo unspecified): the molecule was classed as inactive.

Take `S=C([S-])NCCNC(=S)[S-].[Mn+2]`: the AC50 is 10 µM (active).

Read-out in another assay: JUN Transcription Factor, JUN (gene 3725)
Kind of assay: LTEA_HepaRG_JUN: Life Technologies and Expression Analysis (LTEA) Assay for JUN Transcription Factor using HepaRG (AID 2283513). The note with it: mRNA level, 48 h; actives raise or lower the signal. In short, it runs like this: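 Read-out is JUN transcript level by TaqMan qRT-PCR, normalized to ACTB, GAPDH and POLR2A, after 48 h chemical treatment of HepaRG cells. Concentration-response spanned eight half-log points up to 100 uM in 0.5% DMSO.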
Turning to `CC(C)CCCCCCc1ccc(O)cc1`, the molecule was called inactive.

For the molecule `N#CSCSc1nc2ccccc2s1`, the result was inactive.

`CC(=O)S[C@@H]1CC2=CC(=O)CC[C@]2(C)[C@H]2CC[C@@]3(C)[C@@H](CC[C@@]34CCC(=O)O4)[C@H]12`: the molecule was classed as inactive.

Turning to `O=C(c1ccc(O)cc1O)c1ccc(O)cc1O`, the result was inactive.

Consider `CCOC(=O)COc1cc(-n2ncc(C(F)(F)F)c(C)c2=O)c(F)cc1Cl`, for which the molecule was called inactive.

With `OB(O)O`, the outcome was inactive.

With `CCCCOC(=O)[C@@H](C)Oc1ccc(Oc2ccc(C(F)(F)F)cn2)cc1`, the molecule was classed as inactive.

As to `CC(C)(C)[C@@H](O)[C@@H](Cc1ccc(Cl)cc1)n1cncn1`, the result was inactive.

On to `CCCN(CCC)C(=O)SCC`, for which the result was inactive.

As for `CCCCOC(=O)C(C)Oc1ccc(Oc2ccc(C(F)(F)F)cn2)cc1` (stereo unspecified), the call was inactive.

For `O=C(O)C1(C(=O)Nc2ccc(Cl)cc2Cl)CC1`, the molecule was called inactive.

Turning to `COC(=O)c1ccc(I)cc1S(=O)(=O)NC(=O)Nc1nc(C)nc(OC)n1`, the molecule was called inactive.

As to `C=CCOC(Cn1ccnc1)c1ccc(Cl)cc1Cl` (stereo unspecified), the AC50 is 75.5 µM (active).

In the case of `C#C[C@]1(O)CC[C@H]2[C@@H]3CCC4=CC(=O)CC[C@@H]4[C@H]3CC[C@@]21CC`, the molecule was classed as inactive.

On to `C[C@]12C[C@H](O)[C@H]3[C@@H](CCC4=CC(=O)CC[C@@]43C)[C@@H]1CC[C@@H]2C(=O)CO`, for which the molecule was called inactive.

For `C#CCOC(=O)[C@@H](C)Oc1ccc(Oc2ncc(Cl)cc2F)cc1`, the result was inactive.

For `CCCCC(CC)CN1C(=O)C2C3C=CC(C3)C2C1=O` (stereo unspecified), the call was inactive.

Turning to `O=C(O)c1ccccc1`, the molecule was called inactive.

Regarding `CCN(CC)C(=O)c1cccc(C)c1`, the result was inactive.

Take `CCCN(CCC)c1c([N+](=O)[O-])cc(C(F)(F)F)c(N)c1[N+](=O)[O-]`: the result was inactive.

For the molecule `Cc1nn(C)c(Oc2ccccc2)c1C=NOCc1ccc(C(=O)OC(C)(C)C)cc1`, the molecule was classed as inactive.

As for `COC(=O)c1ccccc1C(=O)O`, the outcome was inactive.

On to `CCCOC(=O)c1ccc(C(=O)OCCC)nc1`, for which the outcome was inactive.

Consider `CCCOC(=O)NCCCN(C)C`, for which the molecule was classed as inactive.

Consider `O=C(Nc1ccc([N+](=O)[O-])cc1Cl)c1cc(Cl)ccc1O`, for which the concentration at half-maximal activity (AC50) is 2.42 µM (active).

On to `CCC(C)OC(=O)N1CCCCC1CCO` (stereo unspecified), for which the call was inactive.

Read-out in the next assay: Lipase C (LIPC), LIPC (gene 3990)
The assay is described as follows: LTEA_HepaRG_LIPC: Life Technologies and Expression Analysis (LTEA) Assay for Lipase C (LIPC) using HepaRG (AID 2283514). Conditions: mRNA level, 48 h; actives raise or lower the signal. In short, it runs like this:
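HepaRG, 48 h exposure, 8-pt half-log series from 100 uM in 0.5% DMSO, duplicates. Readout: LIPC mRNA by Fluidigm qRT-PCR, housekeeping-normalized (ACTB/GAPDH/POLR2A). Gain or loss fitted bidirectionally against DMSO baseline.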
`CC(C)CCCCCCc1ccc(O)cc1`: the molecule was called inactive.

For `N#CSCSc1nc2ccccc2s1`, the result was inactive.

With `CC(=O)S[C@@H]1CC2=CC(=O)CC[C@]2(C)[C@H]2CC[C@@]3(C)[C@@H](CC[C@@]34CCC(=O)O4)[C@H]12`, the AC50 was 50 µM (active).

Consider `O=C(c1ccc(O)cc1O)c1ccc(O)cc1O`, for which the molecule was classed as inactive.

Consider `CCOC(=O)COc1cc(-n2ncc(C(F)(F)F)c(C)c2=O)c(F)cc1Cl`, for which the result was inactive.

As to `OB(O)O`, the call was inactive.

In the case of `CCCCOC(=O)[C@@H](C)Oc1ccc(Oc2ccc(C(F)(F)F)cn2)cc1`, the molecule was called inactive.

For the molecule `CC(C)(C)[C@@H](O)[C@@H](Cc1ccc(Cl)cc1)n1cncn1`, the call was inactive.

As for `CCCN(CCC)C(=O)SCC`, the molecule was called inactive.

In the case of `CCCCOC(=O)C(C)Oc1ccc(Oc2ccc(C(F)(F)F)cn2)cc1` (stereo unspecified), the molecule was called inactive.

On to `O=C(O)C1(C(=O)Nc2ccc(Cl)cc2Cl)CC1`, for which the half-maximal activity concentration (AC50) was 76.2 µM (active).

For `COC(=O)c1ccc(I)cc1S(=O)(=O)NC(=O)Nc1nc(C)nc(OC)n1`, the outcome was inactive.

With `C=CCOC(Cn1ccnc1)c1ccc(Cl)cc1Cl` (stereo unspecified), the AC50 is 33 µM (active).

In the case of `C#C[C@]1(O)CC[C@H]2[C@@H]3CCC4=CC(=O)CC[C@@H]4[C@H]3CC[C@@]21CC`, the outcome was inactive.

For the molecule `C[C@]12C[C@H](O)[C@H]3[C@@H](CCC4=CC(=O)CC[C@@]43C)[C@@H]1CC[C@@H]2C(=O)CO`, the outcome was inactive.

Turning to `C#CCOC(=O)[C@@H](C)Oc1ccc(Oc2ncc(Cl)cc2F)cc1`, the molecule was classed as inactive.

`CCCCC(CC)CN1C(=O)C2C3C=CC(C3)C2C1=O` (stereo unspecified): the half-maximal activity concentration (AC50) is 88.2 µM (active).

For `O=C(O)c1ccccc1`, the outcome was inactive.

With `CCN(CC)C(=O)c1cccc(C)c1`, the molecule was called inactive.

On to `CCCN(CCC)c1c([N+](=O)[O-])cc(C(F)(F)F)c(N)c1[N+](=O)[O-]`, for which the AC50 was 50 µM (active).

For `Cc1nn(C)c(Oc2ccccc2)c1C=NOCc1ccc(C(=O)OC(C)(C)C)cc1`, the half-maximal activity concentration (AC50) was 24.2 µM (active).

As for `COC(=O)c1ccccc1C(=O)O`, the molecule was classed as inactive.

As for `CCCOC(=O)c1ccc(C(=O)OCCC)nc1`, the molecule was classed as inactive.

Consider `CCCOC(=O)NCCCN(C)C`, for which the result was inactive.

For `O=C(Nc1ccc([N+](=O)[O-])cc1Cl)c1cc(Cl)ccc1O`, the half-maximal activity concentration (AC50) was 4.31 µM (active).

As for `CCC(C)OC(=O)N1CCCCC1CCO` (stereo unspecified), the molecule was classed as inactive.

For `S=C([S-])NCCNC(=S)[S-].[Mn+2]`, the AC50 is 7.28 µM (active).

Source of the values: PubChem BioAssay (EPA / NIEHS).
